# KCNH2 WT inh: KCNH2 (human, wildtype) channel inhibition; activity change, % at 1.84 µM; 340,000 tested, 0.37% active; Q12809; U2OS, BacMam KCNH2, thallium flux FluxOr; hits give low values;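 active means maximum activity change below -70%; inconclusive means maximum activity change between -70% and -50%; inactive means maximum activity change above -50%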
#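 U2OS cells transduced with wild-type KCNH2 virus are loaded with FluxOr dye for 45 min, and thallium flux is measured in kinetic reads before and after stimulation buffer. Rate constants are normalized to DMSO controls.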
# EPAC1 agonist: EPAC1 (human) agonism | O95398 | 360,000 tested, 0.073% active | EPAC1 agonist qHTS, biochemical assay; response scale: 100% = response to 6.5 mM cAMP | AID 720707 | Potency, µM (highest dose often 154 µM), actives largely listed as activators; further: nearly all actives have a fitted effect of over 60% in size
# Target sequence (O95398 whole entry, looked up): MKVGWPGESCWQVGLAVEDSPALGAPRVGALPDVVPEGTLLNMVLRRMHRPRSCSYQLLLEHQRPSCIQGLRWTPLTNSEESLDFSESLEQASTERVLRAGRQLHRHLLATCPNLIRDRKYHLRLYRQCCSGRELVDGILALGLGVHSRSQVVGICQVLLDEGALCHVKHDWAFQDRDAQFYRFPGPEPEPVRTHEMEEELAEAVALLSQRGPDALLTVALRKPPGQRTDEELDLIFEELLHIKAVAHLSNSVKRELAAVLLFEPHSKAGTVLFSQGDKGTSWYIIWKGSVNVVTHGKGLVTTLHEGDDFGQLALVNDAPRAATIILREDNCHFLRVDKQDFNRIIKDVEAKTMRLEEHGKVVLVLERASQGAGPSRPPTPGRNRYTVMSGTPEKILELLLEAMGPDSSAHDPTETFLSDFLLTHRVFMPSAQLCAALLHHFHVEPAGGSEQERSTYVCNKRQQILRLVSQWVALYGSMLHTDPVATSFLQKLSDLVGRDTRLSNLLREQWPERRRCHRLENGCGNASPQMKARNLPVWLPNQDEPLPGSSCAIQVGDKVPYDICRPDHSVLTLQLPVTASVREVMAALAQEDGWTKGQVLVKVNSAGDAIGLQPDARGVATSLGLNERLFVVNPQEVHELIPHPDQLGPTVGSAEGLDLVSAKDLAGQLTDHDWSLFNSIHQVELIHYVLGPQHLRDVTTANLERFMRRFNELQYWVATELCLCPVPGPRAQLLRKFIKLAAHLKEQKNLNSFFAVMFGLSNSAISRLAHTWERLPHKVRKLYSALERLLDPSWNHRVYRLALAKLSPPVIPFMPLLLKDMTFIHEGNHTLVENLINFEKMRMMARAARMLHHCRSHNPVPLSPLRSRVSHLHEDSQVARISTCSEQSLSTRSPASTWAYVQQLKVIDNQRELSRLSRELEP
#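 Multi-concentration qHTS readout: loss of Rap1B-bound BODIPY-GDP fluorescence driven by 100 nM EPAC1 with excess GDP (50 uM), monitored kinetically at room temperature; agonist response expressed relative to 6.5 mM cAMP.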
# EPAC2 agonist: agonists of human EPAC2 (RAPGEF4) | Q8WZA2 | EPAC2 activation, biochemical qHTS; response scale: 100% = 6.5 mM cAMP response | Potency, µM (doses to about 154 µM), usual class: activators | 360,000 tested, 0.079% active; further: nearly all actives have a fitted effect of over 50% in size
#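 Each well held 100 nM EPAC2, 250 nM RAP1B-BODIPY-GDP and 50 uM GDP. Fluorescence, read at 5-min intervals to 30 min, was referenced to a 6.5 mM cAMP positive control.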
# EPAC1 antag: blocks human EPAC1 exchange factor; 360,000 tested, 0.14% active; EPAC1 GEF assay, Rap1b-BODIPY-GDP exchange fluorescence; O95398; Potency, µM (top dose mostly 115 µM), most hits filed as inhibitors; AID 720709; further: nearly all actives have a fitted effect of over 50% in size
# EPAC2 antagonist: antagonists of human EPAC2. Q8WZA2. EPAC2 GEF exchange of Rap1B-BODIPY-GDP, fluorescence. Potency, µM (series often up to 114 µM), hits mostly inhibitors. 360,000 tested, 0.18% active; further: nearly all actives have a fitted effect of over 45% in size
# KCNH2 3.1 block: inhibitors of human KCNH2 3.1 potassium channel isoform; activity change, % (tested at about 1.8 µM); AID 720553; U2OS KCNH2 3.1, thallium flux FluxOr; hits give low values; 340,000 tested, 0.95% active;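 active means maximum activity change below -70%; inconclusive means maximum activity change from -70% to -50%; inactive means maximum activity change above -50%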;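 further: thallium influx rate constant from kinetic fluorescence after stimulation buffer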
#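 Measured as rate of thallium-driven FluxOr signal in transduced U2OS cells carrying the 3.1 channel, read kinetically for 2 min upon stimulation; values are rate constants scaled to DMSO control wells.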
# Hits are given with their value; i = inactive; ? = inconclusive; nt = no result given. Compounds with a hit are over-represented: about 1.4% of the library has one in this group of screens. Unless noted, the call rests on the fitted dose curve; in most records, active means well fitted curve in the direction sought with a large enough effect; inconclusive means small, poorly fitted or top-dose-only effect, or another doubt; inactive means no such curve, though single readings can be large; an effect the other way counts as inactive or inconclusive.
SMILES,KCNH2 WT inh,EPAC1 agonist,EPAC2 agonist,EPAC1 antag,EPAC2 antagonist,KCNH2 3.1 block
COc1ccc(CC(=O)N/N=C(/C)CC(=O)N(C)c2ccccc2)cc1,i,i,i,i,i,-92
CCCCCCCCC(=O)N1C(C)CCC1C (stereo not given),i,i,i,i,i,i
O=C(NCc1cccs1)c1ccc([N+](=O)[O-])cc1Cl,i,i,i,i,i,i
C=CCn1c(SCc2cccnc2)nnc1-c1ccncc1,i,i,i,i,i,i
O=C(CSc1cccc[n+]1[O-])Nc1c(Br)cc([N+](=O)[O-])cc1Br,i,i,i,i,i,-133
Fc1ccc(-n2cc(CNCCc3cccnc3)c(-c3ccccc3Cl)n2)cc1,i,i,i,i,i,-74
COC(=O)c1ccccc1NS(=O)(=O)c1c(C)noc1C,i,i,i,i,i,-109
Cc1ccc(N2C(=O)c3ccc(C(=O)N4CCN(Cc5ccccc5)CC4)cc3C2=O)cc1,-145.3,i,i,i,i,-201.9
COC(=O)c1ccc(CN2CCC(CO)(CCOc3ccccc3)CC2)cc1,i,i,i,i,i,-97.0
C[C@H](CO)N1C[C@H](C)[C@@H](CN(C)S(=O)(=O)c2cn(C)cn2)Oc2c(NC(=O)Nc3ccc4c(c3)OCO4)cccc2C1=O,i,i,i,i,i,-123
COC(=O)C1=NNC2(c3ccc(Cl)cc3)C(=O)N(c3ccccc3)C(=O)C12 (stereo not given),i,i,i,i,i,i
COc1ccc(C(=O)NC2CC2)cc1OC1CCN(Cc2ccc(F)cc2Cl)CC1,-75,i,i,i,i,-93
CCCCN1C(=O)C(CC(=O)NCCCCc2ccccc2)CC(C(=O)N(C)C)=C1C (stereo not given),i,i,i,i,i,i
Nc1nonc1-n1nnc(C(=O)N/N=C/c2ccc(OCc3cccc(Cl)c3)cc2)c1CN1CCCCC1,i,i,i,i,i,i
COc1ccc(CCNC(=O)CC2SC(N)=NC2=O)cc1OC (stereo not given),i,i,i,?,i,i
CC(C)CC1C(=O)N(Cc2cn(CCC3OCCO3)nn2)CCS(=O)(=O)N1Cc1ccc(-c2ccc(F)cc2)cc1 (stereo not given),i,i,i,i,13µM,i
CCCCc1ccc(NC(=O)CSc2nc(=O)n(CCCN3CCOCC3)c3c2CCC3)cc1,i,i,i,i,i,i
COc1ccc(OC)c(NC(=O)NNS(=O)(=O)c2ccc(C)cc2C)c1,i,i,i,i,i,i
COc1cc(CNCCNC(=O)c2nonc2N)ccc1OCc1ccc(Cl)cc1,i,i,i,i,i,i
FC(F)(F)c1ccc(-c2noc(CN3CCCN(C4CCCCC4)CC3)n2)cc1,i,i,i,i,i,-94
CC(CCc1ccccc1)NC(=O)CCNS(=O)(=O)c1ccccc1 (stereo not given),i,i,i,i,i,i
CCOc1ccccc1NC(=O)C1CCCCN1S(=O)(=O)c1ccc(F)cc1 (stereo not given),i,i,i,i,i,i
COc1ccc(CN2CCN(c3ncnc4scc(-c5ccc(F)cc5)c34)CC2)cc1,?,i,i,i,i,-97
Cc1cccc(Cn2c(O)c(N=NC(=S)Nc3ccccc3F)c3ccccc32)c1,nt,i,i,i,i,-91
COc1cccc(C(=O)NC2CCCC2)c1,i,i,i,i,i,i
Cc1ccccc1CSc1ccc(S(=O)(=O)N2CCCC2)cn1,i,i,i,i,i,i
O=C(O)Cn1c(CC(=O)N2CCCC2)nc2ccccc21,i,i,i,i,i,-169
COc1ccc(CCNC(=O)C2CC(=O)N(C3CCCCCCC3)C2)cc1OC (stereo not given),i,i,i,i,i,-201
Cc1ccccc1CSCCNS(C)(=O)=O,i,i,i,i,i,-79
O=c1[nH]c2ccc(S(=O)(=O)Nc3ccc(Cl)cc3)cc2o1,i,i,i,i,i,?

# Bioassay records: PubChem, National Center for Advancing Translational Sciences (NCATS)
